Test results: ChEMBL document CHEMBL3988442, “University of Dundee, Small-Polar-MMV Screening Library” (2021)
For some assays here: Potency and affinity values are given separately.

Tests used:
Parameters in all cases: scale not given: direction of the effect not stated beside the values
[1] = target: Protein translocase subunit SecA (Escherichia coli (strain K12)) (UniProt P10408); assay: Assay to Identify E. coli SecA ATPase Inhibitors; type: functional; details: 30 µM
[2] = target: T1, Ubiquitin-activating enzyme e1, putative (Leishmania donovani (strain BPK282A1)) (UniProt E9BSI1); assay: Leishmania donovani Ubiquitin Activating Enzyme (LdE1); type: functional; details: 30 µM
T1 sequence (whole entry): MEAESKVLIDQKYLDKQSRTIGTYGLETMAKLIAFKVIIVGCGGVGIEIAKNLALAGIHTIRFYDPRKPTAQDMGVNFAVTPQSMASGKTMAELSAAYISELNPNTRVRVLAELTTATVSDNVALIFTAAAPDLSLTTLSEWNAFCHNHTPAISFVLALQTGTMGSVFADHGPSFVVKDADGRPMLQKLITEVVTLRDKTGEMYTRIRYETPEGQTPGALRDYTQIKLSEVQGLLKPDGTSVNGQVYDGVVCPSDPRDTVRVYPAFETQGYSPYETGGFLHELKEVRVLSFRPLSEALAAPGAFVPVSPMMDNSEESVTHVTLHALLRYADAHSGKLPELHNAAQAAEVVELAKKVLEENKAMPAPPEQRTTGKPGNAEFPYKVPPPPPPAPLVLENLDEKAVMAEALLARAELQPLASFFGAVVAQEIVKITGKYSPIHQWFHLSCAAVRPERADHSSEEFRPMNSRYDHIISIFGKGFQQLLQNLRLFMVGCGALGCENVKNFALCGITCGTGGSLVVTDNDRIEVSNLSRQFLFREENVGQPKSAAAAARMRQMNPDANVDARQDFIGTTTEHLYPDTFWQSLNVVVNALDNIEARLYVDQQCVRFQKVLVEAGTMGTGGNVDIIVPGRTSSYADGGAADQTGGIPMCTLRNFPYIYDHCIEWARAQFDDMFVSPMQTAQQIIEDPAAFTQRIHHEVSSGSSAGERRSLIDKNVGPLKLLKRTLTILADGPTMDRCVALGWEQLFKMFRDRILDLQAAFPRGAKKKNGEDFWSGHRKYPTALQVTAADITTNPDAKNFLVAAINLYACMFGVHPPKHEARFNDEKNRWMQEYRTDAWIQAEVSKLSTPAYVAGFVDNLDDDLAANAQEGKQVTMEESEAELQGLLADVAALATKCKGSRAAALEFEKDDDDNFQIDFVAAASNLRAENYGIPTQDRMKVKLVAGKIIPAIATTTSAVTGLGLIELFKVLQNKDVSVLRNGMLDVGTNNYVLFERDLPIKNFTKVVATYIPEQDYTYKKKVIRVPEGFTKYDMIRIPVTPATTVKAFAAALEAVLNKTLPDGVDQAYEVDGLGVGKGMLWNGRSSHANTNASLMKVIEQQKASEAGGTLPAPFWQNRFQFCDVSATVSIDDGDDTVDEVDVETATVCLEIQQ

[3] = target: AMP-activated protein kinase, AMPK (Homo sapiens) (UniProt P54646+O43741+P54619+Q9UGJ0+Q9Y478+Q13131+Q9UGI9); assay: AMP-dependent Kinase enzyme assay. An in vitro enzyme assay that detects ADP turnover that is directly proportional to AMPK activity. This uses naive AMPK that is activated during the assay with MK-8722; type: functional; details: 30 µM
[4] = target: Sialic acid-binding Ig-like lectin 9 (Homo sapiens) (UniProt Q9Y336); assay: Hs-Siglec9 ALPHAscreen SOP 20170721; details: 10 µM
Trypanosoma cruzi = assay: Trypanosoma cruzi phosphomannomutase and mannose-1-phosphate guanylyltransferase assay; type: functional; details: 10 µM
[5] = target: T2, Arginase-2, mitochondrial (Homo sapiens) (UniProt P78540); assay: in vitro enzyme assay to detect the production of urea directly proportional to the activity of Arginase II; type: functional; details: 33.3 µM; also: in the data most compounds retested in dose-response had high values
T2 sequence (whole entry): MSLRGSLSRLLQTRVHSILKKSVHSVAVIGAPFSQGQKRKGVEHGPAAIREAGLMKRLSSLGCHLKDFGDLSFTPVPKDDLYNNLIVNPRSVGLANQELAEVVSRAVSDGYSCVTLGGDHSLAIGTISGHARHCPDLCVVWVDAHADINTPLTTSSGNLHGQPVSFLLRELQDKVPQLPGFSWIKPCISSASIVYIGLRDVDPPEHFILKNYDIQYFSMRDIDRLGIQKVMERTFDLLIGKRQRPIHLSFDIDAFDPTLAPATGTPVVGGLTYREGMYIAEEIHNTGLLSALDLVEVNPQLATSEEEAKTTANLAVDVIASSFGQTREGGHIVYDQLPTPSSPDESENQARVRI

[6] = target: T3, Proteasome subunit beta (Trypanosoma cruzi) (UniProt O96673); assay: Trypanosoma cruzi proteasome chymotrypsin-like activity (TcProtChymo) assay.; also: in the data most compounds retested in dose-response had high values; type: functional; details: 9.37 µM
T3 sequence (whole entry): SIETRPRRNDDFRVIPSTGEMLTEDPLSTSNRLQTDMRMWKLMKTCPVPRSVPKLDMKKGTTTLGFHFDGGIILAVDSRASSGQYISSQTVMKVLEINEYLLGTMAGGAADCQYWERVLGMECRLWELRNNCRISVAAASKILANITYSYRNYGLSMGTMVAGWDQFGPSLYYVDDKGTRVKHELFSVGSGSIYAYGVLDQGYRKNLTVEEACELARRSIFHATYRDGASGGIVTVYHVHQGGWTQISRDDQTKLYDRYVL

Homo sapiens = species on record: Homo sapiens; assay: To identify inhibition of the IFN signalling (Jak-Stat) pathway via expression of an eGFP reporter gene under the control of an IFN-stimulated response element (ISRE) containing MxA promoter.; type: functional; details: 30 µM
[7] = target: T4, Tyrosyl-tRNA synthetase, putative (Trypanosoma cruzi (strain CL Brener)) (UniProt Q4DSP6); assay: Trypanosoma cruzi tyrosyl tRNA synthetase (TcYRS) _High Tyrosine SOP; type: functional; details: 30 µM; also: in the data most compounds retested in dose-response had high values
T4 sequence (whole entry): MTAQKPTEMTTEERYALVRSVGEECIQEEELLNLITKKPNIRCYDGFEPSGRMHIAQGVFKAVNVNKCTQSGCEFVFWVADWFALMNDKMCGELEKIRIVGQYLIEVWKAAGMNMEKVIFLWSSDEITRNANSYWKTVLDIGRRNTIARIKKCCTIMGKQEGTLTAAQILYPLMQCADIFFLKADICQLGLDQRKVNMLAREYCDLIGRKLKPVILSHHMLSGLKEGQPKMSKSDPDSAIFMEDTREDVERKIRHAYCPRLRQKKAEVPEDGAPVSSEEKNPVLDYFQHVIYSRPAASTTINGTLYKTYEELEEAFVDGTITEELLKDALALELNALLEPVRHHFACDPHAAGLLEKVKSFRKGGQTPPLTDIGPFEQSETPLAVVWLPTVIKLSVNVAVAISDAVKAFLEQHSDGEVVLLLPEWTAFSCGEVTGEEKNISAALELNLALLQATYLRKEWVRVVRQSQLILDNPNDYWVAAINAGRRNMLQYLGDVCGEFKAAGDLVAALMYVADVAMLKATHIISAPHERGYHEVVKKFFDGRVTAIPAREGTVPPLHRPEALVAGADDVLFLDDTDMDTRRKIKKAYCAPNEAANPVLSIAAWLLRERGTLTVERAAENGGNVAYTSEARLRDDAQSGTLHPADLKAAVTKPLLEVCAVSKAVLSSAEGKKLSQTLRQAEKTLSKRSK

[8] = target: T4, Tyrosyl-tRNA synthetase, putative (Trypanosoma cruzi (strain CL Brener)); assay: Trypanosoma cruzi tyrosyl tRNA synthetase (TcYRS) SOP; type: functional; details: 30 µM
[9] = target: Chromo domain-containing protein 1 (Saccharomyces cerevisiae (strain ATCC 204508 / S288c) (Baker's yeast)) (UniProt P32657); assay: ScCHD-1 Enzyme Inhibition Assay; type: functional; details: 30 µM; also: in the data most compounds retested in dose-response had high values
Sequence of Chromo domain-containing protein 1 (Saccharomyces cerevisiae (strain ATCC 204508 / S288c) (Baker's yeast)) (P32657 whole entry, the tested form may be a part): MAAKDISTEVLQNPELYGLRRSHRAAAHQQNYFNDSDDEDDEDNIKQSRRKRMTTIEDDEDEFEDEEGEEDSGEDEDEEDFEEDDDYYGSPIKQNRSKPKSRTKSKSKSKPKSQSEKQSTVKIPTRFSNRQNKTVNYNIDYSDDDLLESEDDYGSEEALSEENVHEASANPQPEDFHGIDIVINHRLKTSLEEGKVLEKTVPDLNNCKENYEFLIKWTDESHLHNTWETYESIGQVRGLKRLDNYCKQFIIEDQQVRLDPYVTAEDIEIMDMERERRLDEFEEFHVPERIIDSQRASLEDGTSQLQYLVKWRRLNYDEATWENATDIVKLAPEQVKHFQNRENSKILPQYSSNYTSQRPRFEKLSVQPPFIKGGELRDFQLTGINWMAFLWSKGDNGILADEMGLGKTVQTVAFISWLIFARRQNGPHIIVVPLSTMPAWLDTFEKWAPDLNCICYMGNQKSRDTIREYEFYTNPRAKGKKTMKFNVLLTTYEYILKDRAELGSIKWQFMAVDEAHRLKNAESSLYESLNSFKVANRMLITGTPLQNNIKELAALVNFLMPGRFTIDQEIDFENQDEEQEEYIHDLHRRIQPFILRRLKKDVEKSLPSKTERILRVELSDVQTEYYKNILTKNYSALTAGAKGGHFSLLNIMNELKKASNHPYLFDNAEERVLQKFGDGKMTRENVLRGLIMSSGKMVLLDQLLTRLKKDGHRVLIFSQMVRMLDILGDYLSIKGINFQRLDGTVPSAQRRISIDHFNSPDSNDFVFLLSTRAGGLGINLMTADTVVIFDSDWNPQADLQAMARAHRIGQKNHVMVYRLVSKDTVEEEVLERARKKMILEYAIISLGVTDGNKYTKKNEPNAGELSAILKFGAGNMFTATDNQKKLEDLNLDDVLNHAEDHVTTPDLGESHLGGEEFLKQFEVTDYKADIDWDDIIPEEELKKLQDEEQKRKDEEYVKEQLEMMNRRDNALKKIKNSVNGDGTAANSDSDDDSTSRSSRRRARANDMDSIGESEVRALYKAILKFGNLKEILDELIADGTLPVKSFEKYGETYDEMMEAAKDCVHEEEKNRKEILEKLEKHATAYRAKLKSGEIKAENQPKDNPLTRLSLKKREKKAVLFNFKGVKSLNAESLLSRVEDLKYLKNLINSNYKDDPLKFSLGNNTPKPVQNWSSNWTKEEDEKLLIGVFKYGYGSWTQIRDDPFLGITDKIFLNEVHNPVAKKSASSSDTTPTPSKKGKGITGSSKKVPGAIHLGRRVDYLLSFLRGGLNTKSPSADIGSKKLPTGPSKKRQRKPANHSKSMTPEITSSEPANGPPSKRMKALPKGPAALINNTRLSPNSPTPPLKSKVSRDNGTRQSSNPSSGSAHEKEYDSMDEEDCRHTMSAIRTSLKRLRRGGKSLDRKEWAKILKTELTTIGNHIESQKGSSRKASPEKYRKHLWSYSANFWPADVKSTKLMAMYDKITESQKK

Sequence of Sialic acid-binding Ig-like lectin 9 (Homo sapiens) (Q9Y336 whole entry): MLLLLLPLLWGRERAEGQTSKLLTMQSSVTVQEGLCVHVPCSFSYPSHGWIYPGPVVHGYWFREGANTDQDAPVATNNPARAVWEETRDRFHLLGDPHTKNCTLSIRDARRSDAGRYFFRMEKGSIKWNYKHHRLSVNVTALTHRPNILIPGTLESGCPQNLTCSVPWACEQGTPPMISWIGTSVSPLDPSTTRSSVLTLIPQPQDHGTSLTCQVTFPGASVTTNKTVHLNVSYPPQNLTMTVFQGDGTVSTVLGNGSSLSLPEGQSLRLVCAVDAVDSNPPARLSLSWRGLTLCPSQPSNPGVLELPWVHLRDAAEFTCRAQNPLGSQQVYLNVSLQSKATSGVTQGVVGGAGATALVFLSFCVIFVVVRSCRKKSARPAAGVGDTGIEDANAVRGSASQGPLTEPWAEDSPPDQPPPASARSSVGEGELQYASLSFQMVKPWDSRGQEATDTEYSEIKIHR
Sequence of Protein translocase subunit SecA (Escherichia coli (strain K12)) (P10408 whole entry): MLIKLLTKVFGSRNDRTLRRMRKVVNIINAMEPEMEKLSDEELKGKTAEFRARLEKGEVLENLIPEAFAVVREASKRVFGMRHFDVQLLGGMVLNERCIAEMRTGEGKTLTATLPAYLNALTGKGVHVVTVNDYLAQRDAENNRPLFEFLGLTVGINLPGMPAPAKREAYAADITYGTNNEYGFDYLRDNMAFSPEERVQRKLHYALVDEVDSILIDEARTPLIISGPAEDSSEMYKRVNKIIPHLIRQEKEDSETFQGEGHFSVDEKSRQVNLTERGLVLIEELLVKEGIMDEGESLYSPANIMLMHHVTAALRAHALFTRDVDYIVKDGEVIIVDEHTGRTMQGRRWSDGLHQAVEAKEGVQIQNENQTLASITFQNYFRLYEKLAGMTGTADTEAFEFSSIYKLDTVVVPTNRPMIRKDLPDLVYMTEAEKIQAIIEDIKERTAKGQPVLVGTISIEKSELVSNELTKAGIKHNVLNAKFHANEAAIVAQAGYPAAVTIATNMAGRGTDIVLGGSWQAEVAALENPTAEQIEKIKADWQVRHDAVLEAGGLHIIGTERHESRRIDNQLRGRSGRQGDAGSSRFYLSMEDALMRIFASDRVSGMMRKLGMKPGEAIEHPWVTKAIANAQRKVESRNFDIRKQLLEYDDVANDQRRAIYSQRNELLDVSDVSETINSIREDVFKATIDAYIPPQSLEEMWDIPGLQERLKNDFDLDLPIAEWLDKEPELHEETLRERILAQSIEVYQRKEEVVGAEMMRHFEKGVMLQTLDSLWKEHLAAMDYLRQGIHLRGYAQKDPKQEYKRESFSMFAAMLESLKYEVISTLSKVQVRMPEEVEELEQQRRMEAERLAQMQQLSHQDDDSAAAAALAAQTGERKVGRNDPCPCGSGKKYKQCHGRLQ

Work on `CN(C)c1cc(CNC(=O)c2cn(-c3ccc(F)cc3)nn2)ccn1` yielded a Percent Effect [1] of -5.01%, a Percent Effect [2] of 10.4% and a Percent Effect [3] of 1.52%. For the same molecule, the Percent Effect [4] was 2.16%, the Percent Effect (Trypanosoma cruzi) was 0.686% and the Percent Effect [5] was 3.58%. The Percent Effect [6] was 14.2%, the Percent Effect (Homo sapiens) was 11.3% and the Percent Effect [7] was 7.62%. It also gave a Percent Effect [8] of 21.2% and a Percent Effect [9] of -6.24%.
`O=C(Cn1cnnn1)N1CCCCC1Cn1cccn1` (stereo not given) showed a Percent Effect [1] of -4.89%, a Percent Effect [2] of 5.06% and a Percent Effect [3] of -3.21%. For the same molecule, the Percent Effect [4] was -2.69%, the Percent Effect (Trypanosoma cruzi) was -6.52% and the Percent Effect [5] was -3.04%. It also gave a Percent Effect [6] of 0.901%, a Percent Effect (Homo sapiens) of 25.2% and a Percent Effect [7] of -3.45%. For the same molecule, the Percent Effect [8] was -11.4% and the Percent Effect [9] was -5.05%.
Work on `CN(Cc1cn2c(n1)CN(C(=O)CC1CC1)CC2)Cc1ccco1` yielded a Percent Effect [1] of -3.7%, a Percent Effect [2] of 2.67% and a Percent Effect [3] of 8.42%. For the same molecule, the Percent Effect [4] was 1.6%, the Percent Effect (Trypanosoma cruzi) was -0.197% and the Percent Effect [5] was 8.16%. For the same molecule, the Percent Effect [6] was -3.44%, the Percent Effect (Homo sapiens) was 20.3% and the Percent Effect [7] was 5.32%. It also gave a Percent Effect [8] of 14.1% and a Percent Effect [9] of -0.584%.
`CC(C)CC(=O)N1CCc2nc(N3CCOCC3)nc(NC(C)C)c2C1` gave a Percent Effect [1] of -4.18%, a Percent Effect [2] of 2.67% and a Percent Effect [3] of 12.4%. It also gave a Percent Effect [4] of -0.324%, a Percent Effect (Trypanosoma cruzi) of -1.57% and a Percent Effect [5] of 2.56%. For the same molecule, the Percent Effect [6] was 2.03%, the Percent Effect (Homo sapiens) was 8.78% and the Percent Effect [7] was 9.57%. It also gave a Percent Effect [8] of 14.1% and a Percent Effect [9] of -8.4%.
`COCCNc1nc2c(c(NCc3ccncc3)n1)CCNCC2` was tested, and the Percent Effect [1] was 1.06%, the Percent Effect [2] was 0% and the Percent Effect [3] was -4.61%. It also gave a Percent Effect [4] of 0.0545%, a Percent Effect (Trypanosoma cruzi) of 3.28% and a Percent Effect [5] of -3.81%. The Percent Effect [6] was 13.8%, the Percent Effect (Homo sapiens) was 5.66% and the Percent Effect [7] was 5.82%. It also gave a Percent Effect [8] of 7.32% and a Percent Effect [9] of -2.76%.
With `Cc1ccc(C)c(OCCN2CCC(N3CCNC3=O)CC2)c1` the Percent Effect [1] was -3.83%, the Percent Effect [2] was 10.8% and the Percent Effect [3] was -16.9%. The Percent Effect [4] was 6.39%, the Percent Effect (Trypanosoma cruzi) was -2.69% and the Percent Effect [5] was 2.03%. For the same molecule, the Percent Effect [6] was 1.62%, the Percent Effect (Homo sapiens) was 6.79% and the Percent Effect [7] was 4.95%. The Percent Effect [8] was 13.4% and the Percent Effect [9] was -0.537%.
Work on `N#Cc1cccc(NC(=O)N[C@H](CO)c2ccccc2)c1` yielded a Percent Effect [1] of -2.38%, a Percent Effect [2] of 5.41% and a Percent Effect [3] of 5.16%. The Percent Effect [4] was 5.37%, the Percent Effect (Trypanosoma cruzi) was -1.35% and the Percent Effect [5] was 3.33%. It also gave a Percent Effect [6] of 11.6%, a Percent Effect (Homo sapiens) of 5.19% and a Percent Effect [7] of 1.59%. The Percent Effect [8] was 12.2% and the Percent Effect [9] was -2.38%.
Molecule `O=C(c1ccccn1)N1C[C@@H]2CC[C@H](C1)N(C(=O)CCc1ccsc1)C2` has a Percent Effect [1] of -0.66%, a Percent Effect [2] of 7.79% and a Percent Effect [3] of 1.47%. It also gave a Percent Effect [4] of 8.15%, a Percent Effect (Trypanosoma cruzi) of -4.82% and a Percent Effect [5] of -5.52%. The Percent Effect [6] was 13.3%, the Percent Effect (Homo sapiens) was 5.27% and the Percent Effect [7] was 7.53%. For the same molecule, the Percent Effect [8] was 13.6% and the Percent Effect [9] was -2.49%.
For `CC(=O)Nc1ncc(S(=O)(=O)Nc2ccc(F)cc2)s1`, the Percent Effect [1] was -4.49%, the Percent Effect [2] was 17.3% and the Percent Effect [3] was -9.36%. The Percent Effect [4] was -7.58%, the Percent Effect (Trypanosoma cruzi) was 2.36% and the Percent Effect [5] was -0.88%. For the same molecule, the Percent Effect [6] was 12.2%, the Percent Effect (Homo sapiens) was 20.4% and the Percent Effect [7] was 3.17%. The Percent Effect [8] was 10.3% and the Percent Effect [9] was -10.6%.
For `Cc1ccn(-c2ccccc2NCc2cccnc2C)n1`, the Percent Effect [1] was -0.328%, the Percent Effect [2] was 0% and the Percent Effect [3] was 2.86%. The Percent Effect [4] was -2.06%, the Percent Effect (Trypanosoma cruzi) was -0.196% and the Percent Effect [5] was 0%. It also gave a Percent Effect [6] of 3.02%, a Percent Effect (Homo sapiens) of 17.4% and a Percent Effect [7] of -1.07%. It also gave a Percent Effect [8] of -2.5% and a Percent Effect [9] of -0.646%.
